According to PubChem BioAssay:
For some assays here: Measured potencies and affinities stand elsewhere. Some of the results follow. Records with an inconclusive call do not appear. Activity calls are given as the source filed them. Unless noted, no rule for the calls is given here.

Columns and labels:
[1] = Ring1 de-repression measured by qPCR – cell-based, mouse ESC, RT-qPCR, cherry-pick, esBAF inhibitor project, confirmation (AID 743176;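 active = Ring1 gene expression raised more than 2-fold over untreated cells in both replicates at either tested dose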;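 also: Ring1 transcript normalised to actin housekeeping signal by TaqMan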); conditions: mouse ESC E14, Ring1 mRNA RT-qPCR fold change, stronger effect = higher value
[2] = Fgf4 repression measured by qPCR – cell-based, mouse ESC, RT-qPCR, cherry-pick, esBAF inhibitor project, confirmation (AID 743177;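 active = Fgf4 expression under 0.8 fold of control in both repeat measurements at one or both tested doses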;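 also: Fgf4 transcript normalised to actin in duplex TaqMan qPCR; cells exposed to compound for 24 h before lysis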); conditions: mouse ESC E14, Fgf4 mRNA qPCR fold change, stronger effect = lower value
[3] = Bmi1 mRNA increase in mouse ESCs – cell-based, RT-qPCR, mouse ESC, single point, cherry-pick, confirmation (AID 743180;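 active = Bmi1 expression fold change above 6 at either tested concentration, seen in replicate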;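 also: higher fold means more Bmi1 de-repression and stronger esBAF inhibition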); conditions: mouse ESC E14, Bmi1 mRNA qPCR fold, stronger effect = higher value
[4] = viability loss in A549 cells – cell-based, plate reader, single point, cherry-pick, cytotoxicity control (AID 743188); conditions: at 25 µM
[5] = viability loss in HepG2 cells – cell-based, plate reader, single point, cherry-pick, cytotoxicity control (AID 743189; in the data active = activity change below about -50%); conditions: at 25 µM, stronger effect = lower value
[6] = viability loss in HEK293 cells – cell-based, plate reader, single point, cherry-pick, cytotoxicity control (AID 743190; in the data active = activity change below about -38%, passing the limit was not always enough); conditions: at 25 µM
[7] = A549 cell cytotoxicity, dose response, cytotoxicity control, plate reader, cherry-pick, antagonist series (AID 743412); conditions: series mostly up to 26 µM;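 also: 0% = neutral control wells and -100% = positive control wells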
[8] = OVCAR8 cell viability loss – plate reader, dry powder samples, PAX8 project, dose response (AID 743197); conditions: series mostly up to 35 µM

## O=C(c1noc2c1CCCC2)N1CCc2ccccc2C1
[1]; Ring1 fold increase, at 7 µM
  fold change: 1.38
[1]; at 33 µM
  fold change: 1.19 (inactive)
[2]; Fgf4 expression, at 7 µM
  Fgf4 expression fold change: 1.06
[2]; at 33 µM
  Fgf4 expression fold change: 1.15 (inactive)
[3]; Bmi1 de-repression, at 7 µM
  fold change: 1.08
[3]; at 33 µM
  fold change: 1.13 (inactive)
[4]
  cell viability change % (negative = cytotoxic): -13.7% (inactive)
[5]
  activity change, negative = inhibition: 0.136% (inactive)
[6]
  activity change, negative = inhibition: -12.4% (inactive)

## CCc1c(C)sc(NC(=O)c2cccs2)c1C(N)=O
[1]; Ring1 fold increase, at 7 µM
  fold change: 1.31
[1]; at 33 µM
  fold change: 0.944 (inactive)
[2]; Fgf4 expression, at 7 µM
  Fgf4 expression fold change: 1.09
[2]; at 33 µM
  Fgf4 expression fold change: 1.11 (inactive)
[3]; Bmi1 de-repression, at 7 µM
  fold change: 1.35
[3]; at 33 µM
  fold change: 1.67 (inactive)
[4]
  cell viability change % (negative = cytotoxic): -14% (inactive)
[5]
  activity change, negative = inhibition: -29% (inactive)
[6]
  activity change, negative = inhibition: -22.2% (inactive)

## COc1ccc(-c2csc(Nc3cccc(C)n3)n2)cc1OC
[1]; Ring1 fold increase, at 7 µM
  fold change: 1.32
[1]; at 33 µM
  fold change: 1.24 (inactive)
[3]; Bmi1 de-repression, at 7 µM
  fold change: 1.47
[3]; at 33 µM
  fold change: 2.28 (inactive)
[4]
  cell viability change % (negative = cytotoxic): -8.92% (inactive)
[5]
  activity change, negative = inhibition: 29% (inactive)
[6]
  activity change, negative = inhibition: 4.06% (inactive)

## COc1ccc(N=Cc2c(O)[nH]c3ccccc23)cc1OC
[1]; Ring1 fold increase, at 7 µM
  fold change: 1.32
[1]; at 33 µM
  fold change: 1.03 (inactive)
[2]; Fgf4 expression, at 7 µM
  Fgf4 expression fold change: 1.1
[2]; at 33 µM
  Fgf4 expression fold change: 1.2 (inactive)
[3]; Bmi1 de-repression, at 7 µM
  fold change: 1.45
[3]; at 33 µM
  fold change: 2 (inactive)
[4]
  cell viability change % (negative = cytotoxic): 0.475% (inactive)
[5]
  activity change, negative = inhibition: 24% (inactive)
[6]
  activity change, negative = inhibition: -17.2% (inactive)

## COc1ccc(CNC(=O)COc2ccccc2C(=O)c2cnn(-c3ccccc3)c2)cc1OC
[1]; Ring1 fold increase, at 7 µM
  fold change: 1.09
[1]; at 33 µM
  fold change: 1.32 (inactive)
[2]; Fgf4 expression, at 7 µM
  Fgf4 expression fold change: 1.03
[2]; at 33 µM
  Fgf4 expression fold change: 0.967 (inactive)
[3]; Bmi1 de-repression, at 7 µM
  fold change: 1.36
[3]; at 33 µM
  fold change: 1.57 (inactive)
[4]
  cell viability change % (negative = cytotoxic): 0.333% (inactive)
[5]
  activity change, negative = inhibition: -55.5% (active)
[6]
  activity change, negative = inhibition: -15.3% (inactive)

## COc1ccc(/C=N/OCc2ccccc2C#N)c(OC)c1
[1]; Ring1 fold increase, at 7 µM
  fold change: 1.08
[1]; at 33 µM
  fold change: 0.981 (inactive)
[3]; Bmi1 de-repression, at 7 µM
  fold change: 1.34
[3]; at 33 µM
  fold change: 1.44 (inactive)
[4]
  cell viability change % (negative = cytotoxic): -7.58% (inactive)
[5]
  activity change, negative = inhibition: -31.8% (inactive)
[6]
  activity change, negative = inhibition: -7.24% (inactive)

## C[C@H](CO)N1C[C@H](C)[C@H](CN(C)C(=O)Cc2ccccc2)OCCCC[C@H](C)Oc2ccc(NC(=O)Nc3ccc(C(F)(F)F)cc3)cc2C1=O
[7]
  outcome: inactive

## COc1cc(NC(=O)c2cccc3c(-c4cccnc4)coc23)cc(OC)c1OC
[7]
  outcome: inactive

## CC(C)(C)NC(=O)Cn1nnc(-c2ccccc2Cl)n1
[1]; Ring1 fold increase, at 7 µM
  fold change: 1.18
[1]; at 33 µM
  fold change: 1.12 (inactive)
[2]; Fgf4 expression, at 7 µM
  Fgf4 expression fold change: 0.977
[2]; at 33 µM
  Fgf4 expression fold change: 0.933 (inactive)
[3]; Bmi1 de-repression, at 7 µM
  fold change: 1.16
[3]; at 33 µM
  fold change: 1.15 (inactive)
[4]
  cell viability change % (negative = cytotoxic): -11.9% (inactive)
[5]
  activity change, negative = inhibition: -3.1% (inactive)
[6]
  activity change, negative = inhibition: -13.6% (inactive)

## O=S(=O)(NC[C@@H]1CC[C@@H]2[C@@H](CN2CC(c2ccccc2)c2ccccc2)O1)c1ccccc1F
[8]
  outcome: inactive

## COc1ccccc1CCn1cnc(-c2ccccc2OC)c1C(C)C
[7]
  outcome: inactive

## O=C(O)c1cccc(-c2noc(-c3cccc(Cl)c3)n2)c1
[7]
  outcome: inactive

## O=C(Nc1nc(-c2ccc(S(=O)(=O)N3CCOCC3)cc2)cs1)c1ccccc1
[7]
  outcome: inactive

## O=C(NN=Cc1ccc2c(c1)CCC2)c1ccccc1O
[1]; Ring1 fold increase, at 7 µM
  fold change: 1.13
[1]; at 33 µM
  fold change: 1.24 (inactive)
[2]; Fgf4 expression, at 7 µM
  Fgf4 expression fold change: 0.906
[2]; at 33 µM
  Fgf4 expression fold change: 0.972 (inactive)
[3]; Bmi1 de-repression, at 7 µM
  fold change: 1.51
[3]; at 33 µM
  fold change: 1.77 (inactive)
[4]
  cell viability change % (negative = cytotoxic): -5.69% (inactive)
[5]
  activity change, negative = inhibition: -32.1% (inactive)
[6]
  activity change, negative = inhibition: 0.295% (inactive)

## CC(C)(C)c1ccc(-c2nc(-c3ccncc3)no2)cc1
[7]
  outcome: inactive

## CC(Cc1cccs1)NC(=O)c1cccc(Cl)c1 (stereo unspecified)
[1]; Ring1 fold increase, at 7 µM
  fold change: 1.11
[1]; at 33 µM
  fold change: 1.07 (inactive)
[2]; Fgf4 expression, at 7 µM
  Fgf4 expression fold change: 1.02
[2]; at 33 µM
  Fgf4 expression fold change: 1.08 (inactive)
[3]; Bmi1 de-repression, at 7 µM
  fold change: 1.36
[3]; at 33 µM
  fold change: 1.53 (inactive)
[4]
  cell viability change % (negative = cytotoxic): -16% (inactive)
[5]
  activity change, negative = inhibition: -51.2% (active)
[6]
  activity change, negative = inhibition: -22.2% (inactive)

## COc1ccc(-n2ncc3c(N4CCC(C)CC4)ncnc32)cc1
[7]
  outcome: inactive

## C=CCN1CCN(C(=O)CCCc2ccccc2)CC1
[7]
  outcome: inactive
